# In PubChem BioAssay (NCI):
# This is part of a sample that, as a whole, favours compounds with a hit. Of some 83,000 tested, about 20% had one in any assay.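 Activity criterion: percent growth below 10, measured after cells in 96-well plates were exposed to a single compound concentration for 48 hours.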 Unmarked numbers belong to inactive results. Activity calls are given as the source filed them.
# Experiments:
# Assay in all cases: NCI-60 one-dose screen, 48 h (100 = growth as untreated, 0 = no growth, -100 = all killed)
# Details in all cases: 10 µM unless noted
# HCT-15 colon = system: HCT-15 colon
# SNB-19 CNS = system: SNB-19 CNS
# U251 CNS = system: U251 CNS
# PC-3 prostate = system: PC-3 prostate
# UACC-62 melanoma = system: UACC-62 melanoma
# SK-MEL-28 melanoma = system: SK-MEL-28 melanoma
# SK-MEL-2 melanoma = system: SK-MEL-2 melanoma
# EKVX NSCLC = system: EKVX NSCLC
# SN12C renal = system: SN12C renal
# UO-31 renal = system: UO-31 renal
# TK-10 renal = system: TK-10 renal
# ACHN renal = system: ACHN renal
# CAKI-1 renal = system: CAKI-1 renal
# CCRF-CEM leukemia = system: CCRF-CEM leukemia
# MOLT-4 leukemia = system: MOLT-4 leukemia
# SK-MEL-5 melanoma = system: SK-MEL-5 melanoma
# LOX IMVI melanoma = system: LOX IMVI melanoma
# A498 renal = system: A498 renal
# SNB-75 CNS = system: SNB-75 CNS
Compound,growth (HCT-15 colon),growth (SNB-19 CNS),growth (U251 CNS),growth (PC-3 prostate),growth (UACC-62 melanoma),growth (SK-MEL-28 melanoma),growth (SK-MEL-2 melanoma),growth (EKVX NSCLC),growth (SN12C renal),growth (UO-31 renal),growth (TK-10 renal),growth (ACHN renal),growth (CAKI-1 renal),growth (CCRF-CEM leukemia),growth (MOLT-4 leukemia),growth (SK-MEL-5 melanoma),growth (LOX IMVI melanoma),growth (A498 renal),growth (SNB-75 CNS)
O=[N+]([O-])c1ccc2c(N=Nc3ccc4ccccc4c3O)c(O)cc(S(=O)(=O)O)c2c1,85.1%,79.7%,57.7%,77.2%,79.4%,98.8%,102%,95.2%,99.4%,62.6%,91.6%,78.7%,60.1%,63.6%,91.7%,,,,
N#CSCc1ccc(Cl)c(CSC#N)c1,18%,61.5%,61%,25.5%,57.3%,68.6%,83.2%,75.1%,33.1%,24.6%,59.5%,32.5%,,12%,17.5%,19.8%,19.9%,18%,
CN(C)CCOc1ccc2c(c1)C(=O)/C(=C\c1ncc([N+](=O)[O-])n1C)C2,-10.2% (active),-39.2% (active),-14.4% (active),-11.2% (active),-59.7% (active),-71.2% (active),-72.5% (active),-18.9% (active),0.0262% (active),-36.7% (active),-9.94% (active),-31.9% (active),,-61.1% (active),-32.1% (active),-97.6% (active),-41.9% (active),-88% (active),
CC1(C)CC([P+](c2ccccc2)(c2ccccc2)c2ccccc2)=NN1,94.3%,,25.5%,29.1%,32.2%,67.9%,-19.2% (active),67.4%,30.4%,67.8%,56.4%,88.1%,90.1%,41.3%,21%,12.4%,,92%,34.3%
Oc1c(Br)c(Br)c(O)c(Br)c1Br,11%,,114%,105%,93.3%,92.8%,104%,112%,113%,-80.4% (active),42.6%,-33.2% (active),92.5%,15.8%,42.6%,102%,90.9%,127%,120%
CCN1/C(=C\c2cc[n+](CC)c3ccccc23)C=Cc2ccccc21,29.7%,,17%,11.4%,-21.4% (active),3% (active),0.604% (active),15.8%,8.57% (active),11.4%,22.3%,15.2%,53.9%,28.1%,13.2%,-74.4% (active),4.04% (active),-20.2% (active),14.3%
CC(=O)ON=C1C=CC(=C(C#N)c2ccccc2)C=C1,8.51% (active),82.5%,22.9%,-1.95% (active),26.1%,55.5%,41.2%,82.7%,18%,38%,21.1%,14%,19.9%,23.5%,40.8%,48.1%,5.8% (active),102%,
Cn1c2ccccc2c2nnc(N/N=C/c3ccccn3)nc21,27.6%,26.1%,14.2%,28.4%,-6.2% (active),18.5%,51.3%,-11.9% (active),12.3%,4.82% (active),-18.9% (active),-4.67% (active),-21.1% (active),-37.2% (active),-21.7% (active),,1.32% (active),34.5%,
CCN(CC)CCOc1ccc(-c2nc3cc(Cl)ccc3s2)cc1,-71.9% (active),40.7%,-3.49% (active),4.44% (active),-86.9% (active),-79.7% (active),80.2%,57.3%,36%,-46.7% (active),8.65% (active),10.3%,11.9%,4.45% (active),-79.3% (active),,-86.5% (active),,-0.875% (active)
